Reference: PubChem BioAssay (NCI)
This is part of a sample that, as a whole, favours compounds with a hit. Of some 79,000 tested, about 15% had one in any assay. A number with no mark means an inactive call. The source made the active and inactive calls. Rule as the data show it: active = growth inhibition above about 70%; inactive = the rest.

Legend:
[1] = NCI Yeast Anticancer Drug Screen. Data for the rad50 strain (AID 155);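 also: 0% = growth of vehicle-only cultures of the same strain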; details: S. cerevisiae rad50 strain growth inhibition; at 50.0 µM; hits give high values
Outline: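 Relative growth inhibition (compound vs vehicle) was measured in yeast with a defined repair-gene alteration.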

[2] = NCI Yeast Anticancer Drug Screen. Data for the mec2-1 strain (AID 157); details: S. cerevisiae mec2-1 strain, at 50.0 µM, hits give high values
Outline: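 Compounds were applied to mec2-1 yeast cells. Their growth was then compared with that of vehicle-treated cultures to give growth inhibition.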

[3] = NCI Yeast Anticancer Drug Screen. Data for the sgs1 mgt1 strain (AID 161);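 also: 0% = growth of cultures given vehicle only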; details: S. cerevisiae sgs1 mgt1 strain, at 50.0 µM, hits give high values
Outline: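 Percent growth inhibition was derived by comparing compound-exposed mutant yeast with vehicle-exposed cultures. The strain carries alterations in DNA damage repair.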

[4] = NCI Yeast Anticancer Drug Screen. Data for the cln2 rad14 strain (AID 165);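 also: 0% = growth equal to vehicle treated cultures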; details: S. cerevisiae cln2 rad14 strain, at 50.0 µM, hits give high values
Outline: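 Strain: cln2 rad14 yeast, altered in cell cycle control and DNA damage repair. Read-out: growth inhibition vs vehicle.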

[5] = NCI Yeast Anticancer Drug Screen. Data for the bub3 strain (AID 167); details: S. cerevisiae bub3 mutant strain, at 50.0 µM, hits give high values
Outline: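 Screening used yeast with an engineered genetic alteration affecting cell cycle control. Compound-exposed cultures were compared with vehicle cultures, and reduced growth was taken as inhibition.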

[6] = NCI Yeast Anticancer Drug Screen. Data for the mlh1 rad18 strain (AID 175); details: S. cerevisiae mlh1 rad18 strain growth inhibition; at 50.0 µM; hits give high values
Outline: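 A repair-deficient yeast strain is exposed to test compound, and growth is scored relative to vehicle-treated controls.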

Row | SMILES | growth inhibition [1] | growth inhibition [2] | growth inhibition [3] | growth inhibition [4] | growth inhibition [5] | growth inhibition [6]
1 | CC(=O)N1N=C(c2ccc(OCC(O)CN3CCN(CC(O)COc4ccc(C5=NN(C(C)=O)C(c6ccccc6)C5)cc4)CC3)cc2)CC1c1ccccc1 (centres undefined) | -30.6% | -25.9% | -8.85% | -30.4% | -25.9% | -3.8%
2 | Cc1nc(-n2nc(-c3ccccc3)cc2-c2ccccc2)sc1C(/C=C/c1ccc([N+](=O)[O-])cc1)=N/NC(=O)c1ccncc1 | 47.4% | 36.7% | 17.9% | -24.7% | 46.1% | 58.5%
3 | CC(=O)N/C(=C\c1ccc(Cc2nc3c([nH]2)C(=O)c2ccccc2C3=O)cc1)c1nc2c([nH]1)C(=O)c1ccccc1C2=O | -7.5% | 12.4% | 11.1% | 23.7% | 15.2% | 33.1%
4 | O=C(O)Cc1cc(O)c(CC(=O)O)cc1O | -11.9% | -21.9% | -49.4% | -20.4% | -22.4% | -4.1%
5 | Cc1ccc(-c2cc(O)c3nc4ccccc4n3c2)cc1 | -36.4% | -10.1% | -31.4% | -22.9% | -18.5% | -24.1%
6 | COC1=CC(=O)C2CC=C(C)CC2(C)C1=O (centres undefined) | -7.9% | -12.4% | -16.6% | 18% | -0.05% | -3.8%
7 | COc1ccc2c(C)cc(N/N=C(\C)c3cn(C)n(-c4ccccc4)c3=O)nc2c1 | -2.25% | -7.1% | -5.95% | 13.2% | -1.8% | 1.65%
8 | CSc1nc2c(c(O)c(C)c(=O)n2C2OC(COC(C)=O)C(OC(C)=O)C(OC(C)=O)C2OC(C)=O)c(=O)n1C (centres undefined) | 10.1% | -4.3% | 62.8% | 32.9% | 34.7% | 7.25%
9 | CN(C)C(=O)Nc1cccc(OC(=O)NC2CCCCCCC2)c1 | 2.65% | 28.3% | 29.2% | 3.95% | 34.4% | 19.6%
10 | O=C(CC(=O)C(F)(F)F)c1ccc2c(c1)Cc1ccccc1-2 | -10.2% | 28.9% | 3.75% | 14.9% | -2.7% | 23.6%
11 | C=C1C(=O)C23CC1C[C@H](OC(C)=O)C2C1(C)C(OC(C)=O)C[C@H](O)C(C)(C)[C@H]1C(O)[C@@H]3OC(C)=O (some centres undefined) | 9.8% | -3.85% | 3.25% | -2.95% | 24.1% | 20.3%
12 | CC1CN(N)C(=O)O1 (centres undefined) | -3.9% | -18.4% | -19% | 2.9% | 2.6% | -21.9%
13 | COc1ccc(/C=C2\C(=O)N(C(=O)Cc3ccccc3)N=C2C)cc1OC | -20.3% | -20.2% | -59.1% | -16.8% | -12.4% | -42.6%
14 | Cc1cccc(C)c1NC(=O)C(=O)/C(=C(\N)c1ccccc1)c1ccccc1 | -14.3% | -9.5% | -15.2% | 29.8% | 10.2% | -9.15%
15 | CCOC(=O)/C(F)=C/c1cccc(C)c1 | -5.05% | -23% | -17.9% | -4.7% | -5.45% | -3.1%
16 | COC(=O)Nc1cccc(OC(=O)Nc2cccc(Cl)c2)c1 | 10.3% | 25.2% | 26.6% | -2.85% | 31.4% | 1.4%
17 | Cc1ccc2c(c1)[nH]c(=S)n2/C=C(\c1ccccc1)S(=O)Cc1ccccc1 (centres undefined) | -23.7% | -25.6% | -19.9% | 0.3% | -28.1% | -26.2%
18 | O=[N+]([O-])c1ccc(Oc2ccc(S(=O)(=O)O)cc2)cc1 | 13.8% | 6.5% | -4.35% | 7.4% | 6.6% | 2.5%
19 | CCOC(=O)c1ccc(C=O)cc1 | 15.5% | -5.75% | -4.95% | 6.25% | -5.8% | -11.5%
20 | NC(=O)C1=CC2C3C=CC2(O)C(=O)OC3O1 (centres undefined) | -15.3% | -28.6% | -12.6% | 3.2% | -22.9% | -11.1%

Row | SMILES | growth inhibition [1] | growth inhibition [2] | growth inhibition [3] | growth inhibition [4] | growth inhibition [5] | growth inhibition [6]
21 | CC1=CC(C)(C)SC(=S)N1 | 24.9% | 5.3% | 19.8% | -60.6% | -3.35% | 29.3%
22 | O=C(Nc1ccc2c(c1)Cc1ccccc1-2)C(Cl)Cl | 20.4% | 1.95% | 10.6% | -7.85% | 42.5% | 14%
23 | CCOC(=O)NN(C(=O)OCC)C(=C(C1=CCCCC1)N1CCOCC1)N(NC(=O)OCC)C(=O)OCC | -14.4% | 4.25% | 3.3% | 1.9% | -4.8% | -6.5%
24 | [O-][N+]1=CCCC1 | 4.4% | -13.9% | -0.65% | -5.5% | -0.2% | -16.4%
25 | CC(=O)Nc1ccc(Cc2ccc(Cl)cc2)cc1 | 5.6% | 0.7% | 5.7% | 10.8% | -9.8% | -2.6%
26 | CCC(=O)N1C(=O)C(C)C23c4ccccc4C(=O)N2CCCN13 (centres undefined) | 4.35% | -13.1% | -1.8% | 11.1% | 1.8% | 15.8%
27 | CCCCN(CCCC)CC(CC)N(CCCC)CCCC (centres undefined) | -8.4% | 1.8% | -5.7% | -38.6% | 10.8% | 7.35%
28 | C/C(=N\NC(=S)N(C)C)c1nc2ncccc2[nH]1 | -44.1% | -24.1% | -64.8% | -1.5% | 18.7% | -19.1%
29 | COc1c(CC=C(C)C)c(O)c(C(CC(C)C)c2c(O)c(CC=C(C)C)c(O)c(C(C)=O)c2O)c(O)c1C(C)=O (centres undefined) | 32.9% | 41.5% | 34% | 41.3% | 38.5% | 31.1%
30 | CCCCNC(=O)c1cc(S(=O)(=O)n2cc[nH]c2=O)c(SC)cc1Cl | 4.1% | 2.7% | 15.8% | -2.75% | -5.05% | 31.2%
31 | CCCCOC1CCC(O)C2CCCCC12 (centres undefined) | 5.15% | -2.5% | -1.9% | -0.7% | -0.95% | 9.85%
32 | O=C(Oc1c(Cl)cc([N+](=O)[O-])cc1[N+](=O)[O-])Sc1ccccc1 | 99.4% (active) | 99.7% (active) | 99.5% (active) | 99.2% (active) | 99.5% (active) | 99.5% (active)
33 | Cc1cccc(/C=N/Nc2ccc([N+](=O)[O-])cc2[N+](=O)[O-])c1C | 11.2% | -6% | -5.1% | -11.2% | -15.6% | 4%
34 | CCc1c(C)c(C)c(C)c(C)c1C(C)=O | -5% | -22.4% | -7.35% | 20.1% | 6.4% | -26.6%
35 | CCCOc1cc2c(cc1C(C)c1ccc(OC)cc1)OCO2 (centres undefined) | 9.8% | -4.35% | 15.8% | -1.9% | -14.4% | -53%
36 | COC(C)CCOC(=O)c1ccc(C(C)C)cc1 (centres undefined) | 6.45% | 8% | 10.2% | -21.7% | 8.75% | 1.65%
37 | CCCOC(=O)C(O)Cc1ccccc1 (centres undefined) | -26.9% | 18.2% | 5.95% | -0.35% | -11.1% | -34.3%
38 | CS/C(=C\c1ccc2cc(C)ccc2[n+]1C)N1CCOCC1 | 7.25% | -3.85% | -16% | -2.05% | -45.6% | -56.5%
39 | Nc1ccc(C(=O)Oc2ccc(OC(=O)c3ccccc3)cc2)cc1 | 9.7% | 20.1% | 18.9% | -6.8% | 0.4% | 13.9%
